NPC1 promoter act: NPC1 promoter activation; Huh7 NPC1 promoter luciferase reporter, 24 h; Potency, µM (highest dose often 9.22 µM), for inactives: at the highest dose activation, usual class: activators; hit rate 2.4% among 320,000; AID 485313; further: % of control where 0% means no effect; nearly all actives have a fitted effect of over 60% in size
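NPC1 promoter–luciferase Huh7 cells; 24 h compound; luminescence.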
p53 reactivation: restores transcriptional activity of mutant p53; H1299 p53-A138V BP100-luciferase reporter, luminescence, 24 h; Potency, µM (titrated, usually from 92.2 µM), inactives show at the top dose activity change, positive = activation, usual class: activators; hit rate 0.063% among 320,000; AID 504706; further: % of control where 0% means no effect; nearly all actives have a fitted effect of over 45% in size
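p53-null H1299 cells stably carrying temperature-sensitive p53-A138V and a BP100-luciferase reporter were pinned with compounds (4-point, 1:5 series) and held 24 hrs at 37 deg C. Luminescence was read 10 min after detection reagent.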
Rab9 promoter act: activators of Rab9 promoter; Huh7 Rab9 promoter-luciferase reporter, luminescence, 24 h; Potency, µM (top dose mostly 9.22 µM), for inactives: top-dose activation, negative = inhibition, actives largely listed as activators; hit rate 2.8% among 320,000; AID 485297; further: % of control where 0% means no effect; nearly all actives have a fitted effect of over 60% in size
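Luciferase signal after 10 min detection reagent at ambient indicates Rab9 promoter upregulation; stably transfected Huh7 cells were treated 24 h with compound in DMSO at 37 °C, 5% CO2.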
FLuc counter: inhibits or activates purified firefly luciferase, miR-21 counter-screen | P08659 | purified FLuc, Km substrates, luminescence inhibition | Potency, µM (highest dose often 57.5 µM), for inactives: at the highest dose activity change, negative = inhibition, actives largely listed as inhibitors | hit rate 6.9% among 360,000;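 further: plate controls were vehicle for no effect and reference inhibitor for full effect; nearly all actives have a fitted effect of over 55% in size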
Target sequence (P08659 whole entry, looked up): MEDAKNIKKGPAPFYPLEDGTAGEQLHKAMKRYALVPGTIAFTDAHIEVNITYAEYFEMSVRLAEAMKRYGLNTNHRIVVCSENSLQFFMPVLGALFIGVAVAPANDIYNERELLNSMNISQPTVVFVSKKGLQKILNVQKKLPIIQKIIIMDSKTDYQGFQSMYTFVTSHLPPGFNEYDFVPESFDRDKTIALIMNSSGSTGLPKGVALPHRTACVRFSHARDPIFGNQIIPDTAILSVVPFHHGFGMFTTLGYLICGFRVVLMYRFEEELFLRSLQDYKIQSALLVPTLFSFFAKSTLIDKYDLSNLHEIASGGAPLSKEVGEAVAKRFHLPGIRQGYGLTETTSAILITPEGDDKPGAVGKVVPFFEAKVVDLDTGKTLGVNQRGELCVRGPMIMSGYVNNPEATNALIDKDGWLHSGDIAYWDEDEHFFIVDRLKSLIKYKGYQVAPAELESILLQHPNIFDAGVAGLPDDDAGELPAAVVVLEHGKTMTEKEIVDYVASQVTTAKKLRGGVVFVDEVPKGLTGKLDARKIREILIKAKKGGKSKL
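Purified P. pyralis luciferase (10nM final) with 10uM D-luciferin and 10uM ATP (Km levels) in 50mM Tris acetate pH 7.5, 10mM Mg acetate, 0.01% Tween-20, 0.05% BSA; qHTS 6-point titration, ~60 µM downward; luminescence read.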
ELG1 genotox: induces genotoxicity in HEK293T cells with luciferase-tagged ELG1; HEK293T ELG1-luciferase reporter, luminescence, 16 h; Potency, µM (titrated, usually from 46 µM), without a hit: top-dose activity change, positive = activation, most hits filed as activators; hit rate 1.3% among 330,000; further: % of control where 0% means no effect; nearly all actives have a fitted effect of over 60% in size
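HEK293T cells expressing luciferase-tagged ELG1 were treated with compound or DMSO for 16 hr at 37°C. Luciferase activity was then read after 30 min with ONE-Glo at room temperature; rising signal flags genetic stress.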
SMN2 splice up: SMN2 splice variant enhancement; HEK293 SMN2-luciferase splicing reporter, luminescence, 30-36 h; Potency, µM (titrated, usually from 46.1 µM), inactives show at the top dose activity change, positive = activation, usual class: activators; hit rate 2.8% among 210,000; further: % of control where 0% means no effect; nearly all actives have a fitted effect of over 55% in size
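HEK293 cells carry an SMN2 minigene-luciferase reporter in which exon 7 inclusion puts luciferase in frame. Cells were seeded at 2000 cells/well, attached for 10-12 hours, then exposed to compounds for 30-36 hours at 37C before ONE-Glo luminescence.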
* hit, by the source's call; ? = inconclusive; / = not tested or not shown; [ ] = remark or other dose. Compounds with a hit are over-represented: about 7.3% of the library has one in this group of screens. The call rests on the fitted dose curve; in most records, active means well fitted curve in the direction sought with a large enough effect; inconclusive means small, poorly fitted or top-dose-only effect, or another doubt; inactive means no such curve, though single readings can be large; an effect the other way counts as inactive or inconclusive. Potency means the concentration at half of the fitted maximal effect.

SMILES	NPC1 promoter act	p53 reactivation	Rab9 promoter act	FLuc counter	ELG1 genotox	SMN2 splice up
COc1ccc(-c2cc(C(=O)Nc3nc4ccccc4s3)c3ccccc3n2)cc1OC	-2%	15%	0%	17µM*	-4%	-35%
Cc1nn(CCC(=O)NC(C)C)c(=O)c2nn(-c3ccccc3)c(C)c12	/	/	/	-6%	/	/
COCCNC(=O)c1nc2ccccc2s1	0%	?	26%	17µM*	16%	14%
COc1cc(OC)cc(C(=O)Nc2ccc3nc4n(c(=O)c3c2)CCCC4)c1	2.8µM*	1%	?	?	?	/
CCOc1ccc(Cc2nccc3cc(OCC)c(OCC)cc23)cc1OCC	/	/	/	/	/	-60%
O=C(CCN1CCOCC1)c1ccc2c(c1)OCCO2	1%	-33%	5%	-4%	5%	25%
O=C(NCCOCCn1c(=O)oc2ccccc21)Nc1ccc(F)cc1F	/	/	/	-1%	/	-2%
Cc1ccc(N2CCN(C(=O)Cn3ncc4c([nH]c5ccc(C)cc54)c3=O)CC2)c(C)c1	/	/	/	-1%	/	/
Cn1nnnc1SCC(=O)Nc1ncc(Cl)cc1Cl	2%	3%	-3%	-3%	-1%	/
CCCCc1nc2c(c3c1C[C@H](C)OC3)CN(C(=O)C1CC1)CC2	/	/	/	/	/	0%[9.22 µM]
Cc1ccc(S(=O)(=O)N2CCOCC2)cc1NC(=O)c1cc2c(s1)CCC2	-2%	-5%	-4%	1%	-5%	-16%
CSc1nc(N)c2ncn([C@@H]3O[C@H](COP(=O)(O)OP(=O)(O)O)C(O)[C@H]3O)c2n1 (stereo partly specified)	7%[46.1 µM]	/	-4%[46.1 µM]	/	/	/
O=C(COc1ccccc1C(=O)c1cnn(-c2ccccc2)c1)Nc1ccccc1	26%	?	?	1.5µM*	5%	25µM*
COc1ccc2oc(C(=O)NCCc3ccccc3)c(C)c2c1	0.45µM*	-3%	?	?	?	/
N/C(=N\OC(=O)c1ccccc1Br)c1ccc([N+](=O)[O-])cc1	4µM*	/	3.5µM*	5.4µM*	?	/
CCN(CC(=O)Nc1cc(S(=O)(=O)N2CCCCC2)ccc1C)Cc1ccccc1	-1%	-12%	-6%	5%	-4%	/
O=C(CSc1ncccc1-c1nc2ccccc2[nH]1)N1CCCCC1	10%	4%	12%	17µM*	15%	5%
Cc1cc(NC(=O)c2nn(C)c(C)c2Br)no1	?	?	2.8µM*	?	?	/
COc1ccc(-c2csc(N(CC(C)C)C(=O)c3ccco3)n2)cc1	-2%	/	2%	0%	0%	/
CCN(C(=O)COC(=O)c1ccc(=O)n(Cc2ccccc2)n1)C1CCS(=O)(=O)C1 (stereo unspecified)	-1%	0%	-3%	-2%	2%	/
Cc1nnc2ccc(N3CCCCC3)nn12	-3%	-1%	8%[1.84 µM]	-3%	?	/
COc1ccc(-c2ccc(SCC(=O)NCc3ccco3)nn2)cc1	21%	15%	?	8.5µM*	?	7%
C/C(=N\NC(=O)c1ccc(Cl)cc1)c1ccccn1	?	?	-20%	7.6µM*	3.3µM*	/
O=c1c(-c2cccc(F)c2)nc2cncnc2n1Cc1ccccc1	/	/	/	/	/	-25%
CCCCNC(=O)c1nn(-c2ccc(C)cc2)c(=O)n(C)c1=O	/	/	/	-1%	/	/
SMILES	NPC1 promoter act	p53 reactivation	Rab9 promoter act	FLuc counter	ELG1 genotox	SMN2 splice up
Cc1nc2ccccc2c(=O)n1NC(=O)c1ccco1	0%	5%	0%	-2%	5%	-5%
CCN(C(=O)c1ccco1)c1nc(-c2ccc(OC)cc2)cs1	3.2µM*	/	4µM*	12µM*	?	/
Cc1ccccc1Nc1c(-c2ccncc2)nc2ccc(Cl)cn12	-7%	15%	12%	-4%	-9%	10µM*
COc1cccc(CNC(=O)Cn2c(SCC(=O)Nc3ccc(F)cc3)nc3ccccc32)c1	/	/	/	1%	/	/
COC(=O)C1=C(c2ccccc2)c2ccccc2S(=O)(=O)N1CC(=O)Nc1ccc(OC)cc1OC	/	/	/	-2%	/	-3%
COc1ccccc1C(=O)Nc1ccc2c(c1)nc(CCNC(=O)c1ccccc1)n2C	-19%	-4%	2%	15µM*	-10%	/
CC(=O)c1ccc(NC(=O)CSc2nc(N)c3cc4c(nc3n2)CCCC4)cc1	?	?	?	1.3µM*	16%	25µM*
Cc1cccc(N2CCN(S(=O)(=O)c3ccc4oc(=O)c5ncn(C)c5c4c3)CC2)c1C	/	/	/	-1%	/	13%
CCCCn1cnc2cc(NCc3ccccc3Cl)ccc21	/	/	/	24µM*	/	18%
CCc1ccccc1NC(=O)Nc1nnc(N(C)Cc2ccccc2)s1	/	/	/	-10%	/	/
COc1ccc(-c2nn(C)c3sc(C(=O)Nc4cccc(F)c4)cc23)cc1OC	/	/	/	-16%	/	/
O=C(/C=C/c1ccccc1Cl)c1ccc[nH]1	10%	?	27%	7.6µM*	?	19%
O=C1c2ccccc2NC(c2cnc3ccccc3n2)N1O (stereo unspecified)	1.3µM*	?	0.89µM*	2.4µM*	?	11µM*
Oc1[nH]c(=S)sc1C=C1N=c2ccccc2=N1	?	10%	27%	6µM*	?	/
COc1cccc(CNC(=O)c2cc3c(=O)n(Cc4cccnc4)ccc3nc2C)c1	/	/	/	0%	/	/
COC(=O)c1ccc(NC(=O)Nc2ccc3c(c2)nc(C)n3C)cc1	?	8%	?	?	1%	/
Cc1ccc(CNC(=O)c2cc(C3CC3)nc3c2c(C)nn3-c2cccc(Cl)c2C)cc1	/	/	/	0%	/	/
O=C(Cn1nc(C(=O)O)c2ccccc2c1=O)c1c[nH]c2ccccc12	-7%	-2%	-1%	15µM*	2%	/
Cc1cc(Nc2ccc(N(C)C)cc2)n2ncnc2n1	-1%	-1%	-2%	17µM*	10%	/
CN(C)Cc1ccccc1-c1cncnc1Nc1ccc(F)cc1	/	/	/	/	/	-10%
Cn1c(C(=O)NCc2ccc3c(c2)OCO3)cc2sccc21	0%	-4%	1%	-17%	4%	8%

Assay outcomes (PubChem BioAssay)
